# Values joined by “and” are separate entries in the source; they are usually repeats but may differ in a detail not shown here. Identical values can stand only once. Inconclusive results are not listed. Entries that show only a call come without a potency. Active and inactive are the calls of the source. Calls follow the shape of the dose curve; as a rule, active = well fitted curve in the direction sought with a large enough effect; inconclusive = small, poorly fitted or top-dose-only effect, or another doubt; inactive = no such curve, though single readings can be large; an effect the other way counts as inactive or inconclusive.
# Assays:
# [1] = biological target: Guanine nucleotide-binding protein G(i) subunit alpha-1 (Homo sapiens) (UniProt P63096); assay: qHTS Assay for Inhibitors of RGS12 GoLoco Motif Activity (Green Fluorophore) (AID 879); details: Galphai1/FITC-RGS12 GoLoco peptide, fluorescence polarization; series mostly up to 57.1 µM;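 also: negative values mean loss of peptide binding seen as reduced polarization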
# Method in brief: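 Fluorescence polarization assay: 50 nM Gαi1 with 10 nM FITC-labeled RGS12 GoLoco peptide in 10 mM Tris pH 7.5, 150 mM NaCl, 0.1 mM GDP, 0.05% NP40, 10 min at room temperature with compound.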
# [2] = biological target: Cytochrome P450 2C9 (Homo sapiens) (UniProt P11712); assay: qHTS Assay for Inhibitors and Substrates of Cytochrome P450 2C9 (AID 883); details: recombinant CYP2C9, luciferin-H luminescence, 60 min; series mostly up to 57.1 µM; also: nearly all actives have a fitted effect of over 60% in size; also: potency is read from the fitted curve at half-maximal effect
# Method in brief: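 Luminescent read-out of deoxyluciferin hydroxylation, normalized to 57uM sulphaphenazole (AC100). Reaction: 10nM enzyme, 100uM Luciferin-H (equal to KM), 25mM KPO4, 10 min compound preincubation, then 60 min with NADPH regeneration, both at 37C.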
# [3] = qHTS Assay for Identification of Small Molecule Agonists for Thrombopoietin (TPO) Signaling Pathway (AID 917); details: TPO signaling pathway reporter cells, agonist qHTS, stimulated with TPO at its EC50; series mostly up to 38.5 µM
# Description: NIH Molecular Libraries Screening Centers Network [MLSCN]
# NIH Chemical Genomics Center [NCGC]
# The thrombopoietin (TPO) signaling pathway was assayed in murine Ba/F3 cells stably transfected with the human TPO receptor and a luciferase reporter gene controlled by the Glycoprotein IIb promoter (provided by Axxam). BaF3 cells are an IL-3-dependent pro B cell line that upon TPO stimulation, undergo cell division and induce the megakaryocyte marker, Glycoprotein IIb. The assay was screened at the EC50 of TPO (26 pM) to identify activators of the pathway.
# NCGC Assay Protocol Summary:
# Cells were maintained at 37 C and 5% CO2in RPMI with 10% fetal bovine serum, 0.5 ng/mL murine IL-3, 100U/ml penicillin and 100 ug/ml streptomycin. Prior to plating, cells were incubated overnight in medium without IL-3. Cells were plated at 250 cells/5uL/well into white solid 1536-well plates, 23 nL of compounds were delivered by a pin tool, and 1 uL of TPO (26 pM final concentration in IL-3 deficient medium) was added. Following 24 hrs of incubation at 37 C and 5% CO2, 4 uL of Steadylite detector mix (PerkinElmer) was added, the plates incubated at room temperature for 10 min and luminescence was measured for 10 s and 2X binning by a ViewLux detector (Perkin Elmer).
# [4] = biological target: Cytochrome P450 3A4 (Homo sapiens) (UniProt P08684); assay: qHTS Assay for Activators of Cytochrome P450 3A4 (AID 885); details: recombinant CYP3A4, Luciferin-PPXE luminescence, 60 min; series mostly up to 57.1 µM; also: nearly all actives have a fitted effect of over 65% in size
# Method in brief: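 Steps: enzyme/substrate mix dispensed; compound added, 10 min RT; NADPH regeneration solution added, 60 min RT; luciferin detection buffer stops reaction; 20 min later luminescence measured.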
# [5] = biological target: Cytochrome P450 2D6 (Homo sapiens) (UniProt P10635); assay: qHTS Assay for Inhibitors and Substrates of Cytochrome P450 2D6 (AID 891); details: recombinant CYP2D6, luciferin-ME EGE luminescence; series mostly up to 57.1 µM; also: nearly all actives have a fitted effect of over 60% in size; also: potency is read from the fitted curve at half-maximal effect
# Method in brief: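 Human CYP2D6 (5 nM) with 30 uM Luciferin-ME EGE (at Km) in 100 mM KPO4, compound preincubated 10 min, then NADPH regeneration system for 60 min at room temperature. Luciferin read by luminescence; normalized to 1.43 uM quinidine.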
# [6] = biological target: Cytochrome P450 3A4 (Homo sapiens) (UniProt P08684); assay: qHTS Assay for Inhibitors and Substrates of Cytochrome P450 3A4 (AID 884); details: recombinant CYP3A4, Luciferin-PPXE luminescence; series mostly up to 57.1 µM; also: nearly all actives have a fitted effect of over 50% in size; also: potency is read from the fitted curve at half-maximal effect
# Method in brief: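 20 nM human CYP3A4 with 25 uM Luciferin-PPXE (at KM) in 200 mM KPO4, preincubated 10 min with compound; NADPH regeneration started a 60 min RT reaction. Luciferin detected by luminescence, normalized to 57 uM ketoconazole as full inhibition.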
# [7] = Confirmation and Secondary Assay for Modulators of Hemoglobin Beta Chain Splicing at IVS2 654 locus (AID 910); details: HeLa EGFP-654 splicing reporter, GFP fluorescence, 48 h; series mostly up to 46.1 µM;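 also: HeLa cells stably carrying EGFP split by mutant beta-globin IVS2-654 intron; per-well total GFP intensity by laser scanning cytometry after 2-day treatment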
# Method in brief: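 Readout: per-well total peak green fluorescence (488 nm ex, 500–520 nm em) from objects 5–250 µm, reflecting correct splicing of an EGFP-654 reporter. Compounds were applied for 2 days at 37 °C to overnight-plated HeLa EGFP-654 cells; controls were DMSO and 500 nM IVS2-654 PNA.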
# [8] = biological target: Cytochrome P450 2C19 (Homo sapiens) (UniProt P33261); assay: qHTS Assay for Inhibitors and Substrates of Cytochrome P450 2C19 (AID 899); details: recombinant CYP2C19, luciferin-H EGE luminescence; series mostly up to 57.1 µM; also: nearly all actives have a fitted effect of over 60% in size; also: potency is read from the fitted curve at half-maximal effect
# Method in brief: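 Luminescence readout of luciferin formed from 10uM Luciferin-H EGE (KM level) by 5 nM CYP2C19 in 50mM KPO4. 60 min NADPH-driven reaction at 37C after 10 min compound preincubation; data scaled to 57uM ketoconazole inhibition.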
# [9] = Cellular Toxicity (caspase-3) NIH 3T3 (AID 666); details: NIH 3T3 caspase-3 activation, apoptosis/toxicity, 0% DMSO, 100% is 100 µM tamoxifen; series mostly up to 92.2 µM;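 also: caspase signal read after 16 h compound exposure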
# Method in brief: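 Mouse NIH 3T3 fibroblasts (1000/well) treated 16 h at 37 C; caspase-3/7 activity measured by Caspase-Glo 3/7 luminescence after 20 min. Normalized to DMSO and 100 uM tamoxifen; AC50 from Hill fits.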
# [10] = Cellular Toxicity (caspase-3) Renal Proximal Tubule (AID 667); details: renal proximal tubule cells, primary cells freshly taken from rat, solvent-only wells 0%, staurosporine 100%; series mostly up to 91.7 µM;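 also: cells exposed to compound for 16 hours at 37 °C before detection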
# Method in brief: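 Freshly isolated primary rat kidney proximal tubule cells, 1000/well, treated 16 hr at 37 °C, then Caspase-Glo 3/7 luminescence after 1 hr. Normalized to DMSO and 10 uM staurosporine; AC50 from Hill fit.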
# Cytochrome P450 2C19 (Homo sapiens), sequence (P33261 whole entry, looked up): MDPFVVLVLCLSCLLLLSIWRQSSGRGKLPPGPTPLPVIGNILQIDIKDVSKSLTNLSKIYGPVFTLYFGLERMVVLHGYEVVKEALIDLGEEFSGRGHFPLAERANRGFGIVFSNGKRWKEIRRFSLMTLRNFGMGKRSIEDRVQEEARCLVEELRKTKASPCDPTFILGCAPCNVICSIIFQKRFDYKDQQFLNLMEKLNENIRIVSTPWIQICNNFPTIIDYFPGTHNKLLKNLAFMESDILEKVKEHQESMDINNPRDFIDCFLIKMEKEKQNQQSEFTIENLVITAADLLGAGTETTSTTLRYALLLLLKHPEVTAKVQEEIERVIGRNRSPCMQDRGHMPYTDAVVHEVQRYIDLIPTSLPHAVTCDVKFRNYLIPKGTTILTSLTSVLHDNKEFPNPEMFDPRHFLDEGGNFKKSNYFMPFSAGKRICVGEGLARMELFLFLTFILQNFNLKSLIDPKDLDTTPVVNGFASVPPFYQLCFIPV
# Cytochrome P450 2C9 (Homo sapiens), sequence (P11712 whole entry, looked up): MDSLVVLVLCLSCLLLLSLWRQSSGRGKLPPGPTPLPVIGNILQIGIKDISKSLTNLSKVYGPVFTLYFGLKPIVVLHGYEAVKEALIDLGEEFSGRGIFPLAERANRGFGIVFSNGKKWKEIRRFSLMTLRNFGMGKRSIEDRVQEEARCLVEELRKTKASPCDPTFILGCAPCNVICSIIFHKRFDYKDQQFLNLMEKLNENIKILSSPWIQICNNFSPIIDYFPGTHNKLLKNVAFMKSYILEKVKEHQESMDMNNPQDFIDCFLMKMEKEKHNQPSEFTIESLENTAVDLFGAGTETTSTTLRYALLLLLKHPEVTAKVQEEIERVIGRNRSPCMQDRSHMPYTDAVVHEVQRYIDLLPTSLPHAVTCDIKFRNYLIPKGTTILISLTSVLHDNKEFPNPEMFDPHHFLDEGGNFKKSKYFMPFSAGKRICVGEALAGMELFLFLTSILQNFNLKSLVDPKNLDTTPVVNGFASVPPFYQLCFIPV
# Cytochrome P450 2D6 (Homo sapiens), sequence (P10635 whole entry, looked up): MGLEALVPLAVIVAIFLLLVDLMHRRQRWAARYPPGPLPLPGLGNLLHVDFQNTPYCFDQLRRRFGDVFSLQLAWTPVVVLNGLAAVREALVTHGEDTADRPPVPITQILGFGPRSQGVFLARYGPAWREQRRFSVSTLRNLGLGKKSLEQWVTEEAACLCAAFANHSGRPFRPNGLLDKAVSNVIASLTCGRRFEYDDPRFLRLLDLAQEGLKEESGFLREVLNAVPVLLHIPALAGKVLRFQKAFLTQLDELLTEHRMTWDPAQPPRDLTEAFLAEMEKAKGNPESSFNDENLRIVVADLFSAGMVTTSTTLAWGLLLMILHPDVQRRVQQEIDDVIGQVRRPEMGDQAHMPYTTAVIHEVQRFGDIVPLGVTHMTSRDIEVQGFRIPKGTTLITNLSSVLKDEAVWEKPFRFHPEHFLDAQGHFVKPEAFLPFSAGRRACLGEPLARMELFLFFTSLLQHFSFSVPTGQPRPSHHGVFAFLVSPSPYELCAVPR
# Cytochrome P450 3A4 (Homo sapiens), sequence (P08684 whole entry, looked up): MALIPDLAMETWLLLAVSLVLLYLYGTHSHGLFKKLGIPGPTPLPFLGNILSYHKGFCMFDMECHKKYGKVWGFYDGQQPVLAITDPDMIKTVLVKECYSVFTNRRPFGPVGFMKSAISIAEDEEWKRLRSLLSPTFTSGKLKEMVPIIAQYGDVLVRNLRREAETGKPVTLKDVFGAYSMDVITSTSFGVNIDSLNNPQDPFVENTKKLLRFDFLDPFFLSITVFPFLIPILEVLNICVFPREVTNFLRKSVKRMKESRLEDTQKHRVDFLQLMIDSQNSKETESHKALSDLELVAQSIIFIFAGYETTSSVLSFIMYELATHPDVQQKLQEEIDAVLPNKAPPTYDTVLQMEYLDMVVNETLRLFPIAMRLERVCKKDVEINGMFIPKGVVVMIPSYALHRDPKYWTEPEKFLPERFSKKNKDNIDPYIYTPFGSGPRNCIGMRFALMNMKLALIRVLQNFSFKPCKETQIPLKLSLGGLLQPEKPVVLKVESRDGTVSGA
# Guanine nucleotide-binding protein G(i) subunit alpha-1 (Homo sapiens), sequence (P63096 whole entry, looked up): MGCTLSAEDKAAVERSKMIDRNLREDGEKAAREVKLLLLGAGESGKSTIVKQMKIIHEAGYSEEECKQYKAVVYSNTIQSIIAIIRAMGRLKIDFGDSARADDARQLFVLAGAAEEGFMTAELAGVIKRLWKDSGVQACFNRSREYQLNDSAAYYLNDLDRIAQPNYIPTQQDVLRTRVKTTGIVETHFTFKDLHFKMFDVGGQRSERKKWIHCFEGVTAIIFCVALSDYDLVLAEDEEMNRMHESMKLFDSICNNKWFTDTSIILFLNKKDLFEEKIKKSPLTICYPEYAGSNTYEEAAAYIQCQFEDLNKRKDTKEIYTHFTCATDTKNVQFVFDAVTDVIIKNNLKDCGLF
smiles,measurement,setting,value
CN(C)CC[C@H](c1ccc(Cl)cc1)c1ccccn1,outcome,[1],inactive
same,Potency,[2],inactive
same,outcome,[3],inactive
O=C(O)C=Cc1ccc(Cn2ccnc2)cc1,outcome,[4],inactive
same,Potency,[5],0.0794 µM (active)
Cc1ccc(O)c(C(CCN(C(C)C)C(C)C)c2ccccc2)c1 (stereo not given),Potency,[6],inactive
same,outcome,[7],inactive
COc1ccc(C(C)=O)c(O)c1,Potency,[6],1.26 µM (active)
same,outcome,[4],inactive
same,outcome,[7],inactive
c1coc(CNc2ncnc3nc[nH]c23)c1,outcome,[7],inactive
COc1ccc([C@@H]2CNC(=O)C2)cc1OC1CCCC1,Potency,[2],inactive
same,outcome,[4],inactive
same,Potency,[5],inactive
same,Potency,[8],inactive
CCCCCCCCCCCC(CC1OC(=O)C1CCCCCC)OC(=O)C(CC(C)C)NC=O (stereo not given),outcome,[7],inactive
COC(=O)C1C2CC3c4[nH]c5cc(OC)ccc5c4CCN3CC2CC(OC(=O)c2cc(OC)c(OC)c(OC)c2)C1OC (stereo not given),outcome,[4],inactive
O=c1c(O)c(-c2ccc(O)c(O)c2)oc2cc(O)ccc12,Potency,[2],20 µM (active)
same,Potency,[6],39.8 µM (active)
same,outcome,[4],inactive
same,Potency,[5],inactive
same,Potency,[8],inactive
same,outcome,[7],inactive
C[C@@]12C(=O)OC(=O)[C@@]1(C)C1CCC2O1,Potency,[6],inactive
same,outcome,[7],inactive
CC(Cc1ccc(O)c(O)c1)(NN)C(=O)O (stereo not given),outcome,[7],inactive
COc1ccc2c(c1OC)C(=O)OC2[C@H]1c2c(cc3c(c2OC)OCO3)CCN1C (stereo not given in full),outcome,[1],inactive
same,outcome,[4],inactive
same,Potency,[5],15.8 µM (active)
same,Potency,[8],1.26 µM (active) and 316 nM (active) and 398 nM (active)
same,outcome,[3],inactive
Oc1cc2c(cc1O)C1c3ccc(O)c(O)c3OCC1(O)C2 (stereo not given),outcome,[4],inactive
same,outcome,[7],inactive
CCOC(=O)C1=C(C)NC(=S)NC1c1cccc(O)c1 (stereo not given),outcome,[4],inactive
Cc1cc(O)c2c(c1)C(=O)c1cccc(O)c1C2=O,outcome,[9],inactive
same,outcome,[10],inactive
same,outcome,[7],inactive
OCC(O)C(O)C(O)CO (stereo not given),Potency,[6],inactive
same,outcome,[7],inactive
CCC(C(=O)O)C1CCC(C)C(C(C)C(O)C(C)C(=O)C(CC)C2OC3(C=CC(O)[C@@]4(CC[C@](C)(C5CC[C@@](O)(CC)C(C)O5)O4)O3)C(C)CC2C)O1 (stereo not given in full),outcome,[7],inactive
